Reference: PubChem BioAssay (Tox21)
Records with an inconclusive call do not appear. Active and inactive are the calls of the source. Unless noted, calls follow the shape of the dose curve; as a rule, active = well fitted curve in the direction sought with a large enough effect in the repeat runs; inconclusive = weak or mixed curves; inactive = no such curve, though single readings can be large; an effect the other way counts as inactive or inconclusive.

What was measured:
[1] = qHTS assay for small molecule agonists of the p53 signaling pathway (AID 651631; calls by dose curve; also: nearly all actives have a fitted effect of over 15% in size)
Summary of the method: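 p53RE-bla HCT-116 cells; compounds 16 h, 37 °C; LiveBLAzer B/G FRET substrate 2 h RT; fluorescence intensity read-out, qHTS format.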

[2] = qHTS assay for small molecules that induce genotoxicity in human embryonic kidney cells expressing luciferase-tagged ATAD5 (AID 651632); also: nearly all actives have a fitted effect of over 15% in size
Summary of the method: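 Genotoxicity read-out via ATAD5-luciferase: HEK293T cells, 16 hr compound incubation at 37C, Amplite detection.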

[3] = qHTS assay for small molecule agonists of the p53 signaling pathway - cell viability (AID 651633; calls by dose curve;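 also: p53RE-bla HCT reporter cells with a stable beta-lactamase p53 reporter; series mostly up to about 83 µM; nearly all actives have a fitted effect of over 30% in size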)
Summary of the method: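 Viability counter-read: CellTiter-Glo luminescence (30 min, room temperature) in the same p53RE-bla plates. These plates had been exposed to compounds for 16 h at 37 C.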

[4] = qHTS assay for small molecule disruptors of the mitochondrial membrane potential - cell viability (AID 720634; calls by dose curve;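 also: human HepG2 liver cancer cells; series mostly up to about 83 µM; nearly all actives have a fitted effect of over 20% in size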)
Summary of the method: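 Human hepatoma HepG2 cells were treated for 1 hr with test chemicals, then given m-MPI dye and CellTiter-Glo. Cell viability reflects luminescence proportional to cellular ATP.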

[5] = qHTS assay for small molecule disruptors of the mitochondrial membrane potential (AID 720635); also: potency is read from the fitted curve at half-maximal effect
Summary of the method: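 Mitochondrial membrane potential tracked with Mito-MPS dye, red aggregates (ex 540/em 590 nm) against green monomers (ex 490/em 535 nm). Compound treatment 1 hr at 37C, dye 30 min in HepG2.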

[6] = qHTS assay to test for compound auto fluorescence at 590 nm (red) in HepG2 cells (AID 720674)
Summary of the method: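 We screened compounds on adherent HepG2 cells, incubating them for an hour at 37 C in 5% CO2 before reading emission at 590 nm under 540 nm excitation; values reflect equivalence to Rose Bengal sodium fluorescence.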

[7] = qHTS assay to test for compound auto fluorescence at 535 nm (green) in HepG2 cells (AID 720675)
[8] = qHTS assay to test for compound auto fluorescence at 460 nm (blue) in HEK293 cells (AID 720678)
Summary of the method: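 Intrinsic compound fluorescence is recorded in live HEK293 cultures after overnight incubation at 37C, 5% CO2, using excitation 405 nm and emission 460 nm. Values are referenced to triamterene.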

[9] = qHTS assay to test for compound auto fluorescence at 590 nm (red) in HEK293 cells (AID 720679)
Summary of the method: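 Red autofluorescence, HEK293 cells: 2,000 cells/well; attach 4-5 hr 37C; add 23 nL cpd or DMSO; incubate o/n 37C 5% CO2; read Ex540/Em590; Rose Bengal sodium reference.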

[10] = qHTS assay to test for compound auto fluorescence at 535 nm (green) in HEK293 cells (AID 720680)
[11] = qHTS assay to test for compound auto fluorescence at 460 nm (blue) in HEK293 cell free culture (AID 720681)
Summary of the method: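 Blue fluorescence (Ex 405/Em 460 nm, triamterene-equivalent) was read immediately after pin transfer of compound or DMSO into medium (DMEM, 10% FBS) without cells.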

[12] = qHTS assay to test for compound auto fluorescence at 535 nm (green) in HEK293 cell free culture (AID 720682)
Summary of the method: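 Cell-free medium (DMEM, 10% FBS) receives compound or DMSO by pintool. Plate read directly at Ex 485/Em 535 nm. Signal converted to fluorescein equivalency.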

[13] = qHTS assay to test for compound auto fluorescence at 590 nm (red) in HEK293 cell free culture (AID 720683)
Summary of the method: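 Red-channel autofluorescence of compounds in culture medium (DMEM, 10% FBS), no cells, measured at 540/590 nm. Rose Bengal sodium is the reference fluorophore for equivalence.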

[14] = qHTS assay to test for compound auto fluorescence at 460 nm (blue) in HepG2 cell free culture (AID 720685)
Summary of the method: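 Compound (23 nL) or DMSO pinned into cell-free MEM with 10% FBS; blue fluorescence read at 405/460 nm excitation/emission, expressed as auto-fluorescence equivalency to triamterene.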

[15] = qHTS assay to test for compound auto fluorescence at 535 nm (green) in HepG2 cell free culture (AID 720686)
[16] = qHTS assay to test for compound auto fluorescence at 460 nm (blue) in HepG2 cells (AID 720687)
Summary of the method: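 Blue-channel autofluorescence (Ex/Em 405/460 nm, triamterene-equivalent) was measured after 1 hr compound exposure at 37 C, 5% CO2. Cells were HepG2, plated overnight at 37 C in MEM plus 10% FBS.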

[17] = qHTS assay to test for compound auto fluorescence at 590 nm (red) in HepG2 cell free culture (AID 720684)
Summary of the method: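 Steps: dispense MEM/10% FBS medium, no cells; pin compound or DMSO vehicle; read red channel, Ex/Em 540/590 nm. Output given as Rose Bengal sodium equivalents.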

[18] = molecular target: Glucocorticoid receptor (Homo sapiens) (UniProt P04150); experiment: qHTS assay to identify small molecule agonists of the glucocorticoid receptor (GR) signaling pathway (AID 720691; active = well fitted activation curve with a large enough effect in the signal ratio in the repeat runs, not every such curve was filed as active; the % refers to the signal ratio)
Summary of the method: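 Beta-lactamase reporter activity, read as fluorescence intensity, was measured in GR-bla HeLa cells exposed to compounds for 18 h at 37 C and then loaded with LiveBLAzer B/G FRET substrate for 2 h at room temperature.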

[19] = molecular target: Glucocorticoid receptor (Homo sapiens) (UniProt P04150); experiment: qHTS assay to identify small molecule antagonists of the glucocorticoid receptor (GR) signaling pathway (AID 720692; active = well fitted inhibition curve with a large enough effect in the signal ratio in the repeat runs, not every such curve was filed as active; the % refers to the signal ratio)
Summary of the method: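 Fluorescence from cleaved LiveBLAzer B/G FRET substrate reports GRE-driven beta-lactamase in HeLa cells; compounds are tested against 5 nM dexamethasone (final) over 18 h at 37 C, substrate incubation 2 h at room temperature.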

[20] = qHTS assay for small molecules that induce genotoxicity in human embryonic kidney cells expressing luciferase-tagged ATAD5 - cell viability (AID 651634; calls by dose curve; also: nearly all actives have a fitted effect of over 25% in size)
Summary of the method: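 Live-cell protease activity (CellTiter-Fluor, fluorescence) indicates viability. HEK293T cells with luciferase-tagged ATAD5; 15.5 hr compound treatment at 37C.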
% is scaled to controls: 0 for no effect and ±100 for the full control effect.

Glucocorticoid receptor (Homo sapiens), sequence (P04150 whole entry, looked up): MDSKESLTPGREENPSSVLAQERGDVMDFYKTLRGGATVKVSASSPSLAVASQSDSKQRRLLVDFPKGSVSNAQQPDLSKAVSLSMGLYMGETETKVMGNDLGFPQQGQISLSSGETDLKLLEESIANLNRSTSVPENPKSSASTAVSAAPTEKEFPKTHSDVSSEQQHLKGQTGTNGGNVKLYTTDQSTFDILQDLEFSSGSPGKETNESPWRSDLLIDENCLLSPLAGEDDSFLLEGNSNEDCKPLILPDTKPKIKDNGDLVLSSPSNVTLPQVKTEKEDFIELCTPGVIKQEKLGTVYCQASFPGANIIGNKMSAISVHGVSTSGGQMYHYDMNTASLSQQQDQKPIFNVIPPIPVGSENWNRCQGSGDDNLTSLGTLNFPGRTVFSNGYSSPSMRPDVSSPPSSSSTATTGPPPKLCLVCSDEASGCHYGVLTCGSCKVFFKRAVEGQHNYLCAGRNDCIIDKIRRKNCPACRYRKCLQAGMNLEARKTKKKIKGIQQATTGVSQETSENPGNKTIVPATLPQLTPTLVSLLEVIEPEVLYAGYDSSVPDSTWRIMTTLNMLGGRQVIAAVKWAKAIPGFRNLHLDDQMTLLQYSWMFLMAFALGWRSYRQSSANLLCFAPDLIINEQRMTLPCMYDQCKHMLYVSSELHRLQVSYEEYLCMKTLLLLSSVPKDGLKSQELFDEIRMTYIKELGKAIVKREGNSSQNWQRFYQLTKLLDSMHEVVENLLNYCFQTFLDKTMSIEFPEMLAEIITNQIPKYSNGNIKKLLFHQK

CCCCOC(C)=O
inactive: Potency [1] | outcome [2] | Potency [3] | Potency [4] | Potency [5] | outcome [6] | outcome [7] | outcome [8] | outcome [9] | outcome [10] | outcome [11] | outcome [12] | outcome [13] | outcome [14] | outcome [15] | outcome [16]

CCCCCCCCSC(=O)Oc1cc(Cl)nnc1-c1ccccc1
active: Potency [5] 30.6 µM
inactive: Potency [1] | outcome [2] | Potency [3] | Potency [4] | outcome [6] | outcome [7] | outcome [8] | outcome [9] | outcome [10] | outcome [11] | outcome [12] | outcome [13] | outcome [17] | outcome [14] | outcome [16]

CC1N=C(N)OC1c1ccccc1 (stereo unspecified)
inactive: Potency [1] | outcome [2] | Potency [3] | Potency [4] | Potency [5] | outcome [6] | outcome [7] | outcome [8] | outcome [9] | outcome [10] | outcome [11] | outcome [12] | outcome [13] | outcome [17] | outcome [14] | outcome [15] | outcome [16] | Potency [18] | Potency [19]

CNC(=O)O/N=C(/CSC)C(C)(C)C
inactive: Potency [1] | outcome [2] | Potency [3] | Potency [20] | Potency [4] | outcome [6] | outcome [7] | outcome [8] | outcome [9] | outcome [10] | outcome [11] | outcome [13] | outcome [17] | outcome [14] | outcome [15] | outcome [16] | Potency [18] | Potency [19]

Brc1c(Br)c(Br)c(Br)c(Br)c1Br
inactive: activation [1] -6.36% [at 8.3 µM] | activation [2] 2.71% [at 8.08 µM] | activity change, negative = cytotoxicity [3] 9.67% [at 8.08 µM] | activity, negative = cytotoxicity [20] 13.6% [at 8.08 µM] | activity change, negative = cytotoxicity [4] 4.11% [at 8.08 µM] | fluorescence, relative to Rose Bengal [6] 0.167% [at 3.72 µM] | fluorescence, % of fluorescein control [7] 0.0147% [at 3.72 µM] | fluorescence, % of triamterene [8] 0.185% [at 3.72 µM] | fluorescence, % of fluorescent control [9] -0.438% [at 3.72 µM] | fluorescence, % of fluorescein [10] -0.0363% [at 3.72 µM] | fluorescence, % of fluorescent control [11] 0.241% [at 3.72 µM] | fluorescence, % of fluorescent control [13] -0.398% [at 3.72 µM] | fluorescence, % of fluorescent control [14] 0.0001% [at 3.72 µM] | fluorescence, % of fluorescein control [15] 0.0083% [at 3.72 µM] | fluorescence, % of fluorescent control [16] 0.182% [at 3.72 µM] | activity change, negative = inhibition [19] 4.46% [at 7.04 µM]

CCc1cc(OC)c(C[C@H](C)N)cc1OC
inactive: Potency [1] | outcome [2] | Potency [3] | Potency [20] | Potency [4] | outcome [6] | outcome [7] | outcome [8] | outcome [9] | outcome [10] | outcome [11] | outcome [12] | outcome [13] | outcome [14] | outcome [15] | outcome [16] | Potency [19]

CCN(CC)C1CCCCC1
inactive: Potency [1] | outcome [2] | Potency [3] | Potency [20] | Potency [4] | outcome [6] | outcome [7] | outcome [8] | outcome [9] | outcome [10] | outcome [11] | outcome [12] | outcome [13] | outcome [14] | outcome [16] | Potency [18] | Potency [19]

COC(=O)c1ccccc1CS(=O)(=O)NC(=O)Nc1nc(OC)cc(OC)n1
inactive: Potency [1] | outcome [2] | Potency [3] | Potency [20] | Potency [4] | outcome [6] | outcome [7] | outcome [8] | outcome [9] | outcome [10] | outcome [11] | outcome [12] | outcome [13] | outcome [17] | outcome [14] | outcome [16] | Potency [19]
